Measurements published in PMC7862700, “An all-to-all approach to the identification of sequence-specific readers for epigenetic DNA modifications on cytosine”.

What was measured:
Assay in all cases: DAPPL (digital affinity profiling via proximity ligation, sequencing); 10 mM Tris-HCl pH 7.5, 50 mM NaCl, 1 mM DTT, 4% glycerol, room temperature, 30 min; GST-TFs on glutathione beads, 16-mer random dsDNA library, 0.1% formaldehyde crosslink after washing; high values mean tight binding
Settings in all cases: protein: recombinant; tags: N-terminal GST; dsDNA, one strand shown
ERF = molecular target: T1, ERF (Homo sapiens, UniProt P50548 1-548)
T1 sequence: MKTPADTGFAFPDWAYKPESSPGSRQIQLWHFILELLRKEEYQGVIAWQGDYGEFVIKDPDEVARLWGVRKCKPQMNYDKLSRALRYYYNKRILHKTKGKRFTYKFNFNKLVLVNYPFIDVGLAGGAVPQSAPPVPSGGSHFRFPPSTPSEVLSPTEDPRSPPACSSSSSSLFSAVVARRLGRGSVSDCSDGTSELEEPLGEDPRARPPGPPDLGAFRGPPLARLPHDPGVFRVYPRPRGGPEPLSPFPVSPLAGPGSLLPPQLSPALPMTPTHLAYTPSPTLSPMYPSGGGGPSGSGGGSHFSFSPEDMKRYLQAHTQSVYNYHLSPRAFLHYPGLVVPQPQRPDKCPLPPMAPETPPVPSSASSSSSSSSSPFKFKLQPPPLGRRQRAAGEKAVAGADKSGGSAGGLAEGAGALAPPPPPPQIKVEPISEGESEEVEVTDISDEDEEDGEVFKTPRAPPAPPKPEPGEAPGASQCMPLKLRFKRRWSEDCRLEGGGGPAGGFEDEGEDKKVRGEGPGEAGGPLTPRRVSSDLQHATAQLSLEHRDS
Summary of the method: (§1)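 Human transcription factors fused to GST were expressed in yeast, captured on glutathione beads, given DNA barcodes and pooled with a GST-only negative control. Pools were incubated with 200 nmole of a 16-mer random double-stranded DNA library in Tris/NaCl/DTT/glycerol buffer at room temperature for 30 min. They were then washed, crosslinked with 0.1% formaldehyde, proximity-ligated (BsaI/T4 ligase, 1 h, 37 °C), PCR-amplified and sequenced on an Illumina NextSeq500. Binding signal is each 6-mer's read frequency for a factor divided by its frequency for the GST control.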

ETV3L = molecular target: T2, ETV3L (Homo sapiens, UniProt Q6ZN32 1-361)
T2 sequence: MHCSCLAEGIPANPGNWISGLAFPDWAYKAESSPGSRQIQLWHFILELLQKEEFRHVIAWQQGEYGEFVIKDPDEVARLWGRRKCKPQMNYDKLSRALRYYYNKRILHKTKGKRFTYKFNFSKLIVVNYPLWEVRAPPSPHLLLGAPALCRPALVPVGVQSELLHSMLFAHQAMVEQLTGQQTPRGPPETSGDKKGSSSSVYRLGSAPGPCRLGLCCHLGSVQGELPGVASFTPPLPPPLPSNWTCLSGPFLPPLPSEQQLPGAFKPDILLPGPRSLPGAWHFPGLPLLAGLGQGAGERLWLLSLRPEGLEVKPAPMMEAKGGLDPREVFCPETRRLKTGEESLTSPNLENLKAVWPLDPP
Summary of the method: as §1

ETS2 = molecular target: T3, ETS2 (Homo sapiens, UniProt P15036 1-469)
T3 sequence: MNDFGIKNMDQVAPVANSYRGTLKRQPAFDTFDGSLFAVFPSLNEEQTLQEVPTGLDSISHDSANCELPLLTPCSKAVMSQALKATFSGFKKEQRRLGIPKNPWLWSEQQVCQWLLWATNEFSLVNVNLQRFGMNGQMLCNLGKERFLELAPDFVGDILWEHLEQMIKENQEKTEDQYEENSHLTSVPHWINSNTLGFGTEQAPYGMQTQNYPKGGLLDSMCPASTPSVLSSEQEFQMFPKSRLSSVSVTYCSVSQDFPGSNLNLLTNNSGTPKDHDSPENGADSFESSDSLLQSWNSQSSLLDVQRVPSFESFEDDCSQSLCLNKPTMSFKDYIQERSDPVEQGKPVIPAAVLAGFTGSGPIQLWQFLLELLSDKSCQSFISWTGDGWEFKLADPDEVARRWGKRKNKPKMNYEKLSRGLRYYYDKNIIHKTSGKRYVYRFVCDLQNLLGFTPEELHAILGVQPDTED
Summary of the method: as §1

SPDEF = molecular target: T4, SPDEF (Homo sapiens, UniProt O95238 1-335)
T4 sequence: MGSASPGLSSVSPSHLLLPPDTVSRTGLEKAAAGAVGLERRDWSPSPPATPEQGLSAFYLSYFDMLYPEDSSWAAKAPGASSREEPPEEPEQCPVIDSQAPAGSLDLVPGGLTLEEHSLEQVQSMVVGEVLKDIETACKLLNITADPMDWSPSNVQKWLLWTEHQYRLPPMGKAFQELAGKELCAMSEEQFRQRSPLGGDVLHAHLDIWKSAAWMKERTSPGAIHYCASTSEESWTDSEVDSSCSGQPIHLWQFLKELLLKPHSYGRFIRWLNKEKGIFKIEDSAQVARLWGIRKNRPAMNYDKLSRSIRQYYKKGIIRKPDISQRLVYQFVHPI
Summary of the method: as §1

ETV7 = molecular target: T5, ETV7 (Homo sapiens, UniProt Q9Y603 1-341)
T5 sequence: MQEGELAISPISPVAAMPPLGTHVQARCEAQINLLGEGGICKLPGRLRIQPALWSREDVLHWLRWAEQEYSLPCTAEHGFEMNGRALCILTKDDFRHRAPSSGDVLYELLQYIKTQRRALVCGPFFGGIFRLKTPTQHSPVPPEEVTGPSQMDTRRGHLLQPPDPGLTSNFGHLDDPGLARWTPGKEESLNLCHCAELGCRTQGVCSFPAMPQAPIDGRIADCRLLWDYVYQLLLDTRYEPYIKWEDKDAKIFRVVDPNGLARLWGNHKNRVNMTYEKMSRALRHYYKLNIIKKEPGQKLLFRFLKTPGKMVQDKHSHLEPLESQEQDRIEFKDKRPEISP
Summary of the method: as §1

ELF5 = molecular target: T6, ELF5 (Homo sapiens, UniProt Q9UKW6-2 1-255)
T6 sequence: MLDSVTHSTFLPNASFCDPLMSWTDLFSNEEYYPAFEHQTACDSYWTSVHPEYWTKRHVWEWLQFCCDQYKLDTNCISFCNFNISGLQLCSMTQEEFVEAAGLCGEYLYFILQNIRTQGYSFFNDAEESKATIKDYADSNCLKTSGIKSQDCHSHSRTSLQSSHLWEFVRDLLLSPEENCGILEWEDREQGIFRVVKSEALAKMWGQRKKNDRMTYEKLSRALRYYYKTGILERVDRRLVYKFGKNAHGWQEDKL
Summary of the method: as §1

ETV3 = molecular target: T7, ETV3 (Homo sapiens, UniProt P41162-2 1-143)
T7 sequence: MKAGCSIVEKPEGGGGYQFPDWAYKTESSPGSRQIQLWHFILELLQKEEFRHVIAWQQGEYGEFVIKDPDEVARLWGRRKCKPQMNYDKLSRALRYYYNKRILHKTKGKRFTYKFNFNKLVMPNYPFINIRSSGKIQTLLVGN
Summary of the method: as §1

ETV6 = ETV6 (Homo sapiens, UniProt P41212 1-452)
ETV6, sequence (P41212 whole entry): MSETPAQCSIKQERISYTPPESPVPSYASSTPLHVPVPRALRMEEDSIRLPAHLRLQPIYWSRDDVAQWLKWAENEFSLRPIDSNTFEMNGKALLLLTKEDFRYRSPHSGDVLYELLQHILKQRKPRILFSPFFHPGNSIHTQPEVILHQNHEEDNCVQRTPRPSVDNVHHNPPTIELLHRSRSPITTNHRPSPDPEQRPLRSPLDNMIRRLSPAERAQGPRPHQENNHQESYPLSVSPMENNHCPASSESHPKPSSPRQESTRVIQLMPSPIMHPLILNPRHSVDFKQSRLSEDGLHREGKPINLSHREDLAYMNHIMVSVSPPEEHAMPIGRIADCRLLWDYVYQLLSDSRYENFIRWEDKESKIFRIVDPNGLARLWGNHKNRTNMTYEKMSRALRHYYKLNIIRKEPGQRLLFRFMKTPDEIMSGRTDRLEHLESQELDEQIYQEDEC
Summary of the method: as §1

Sequence | binding signal (ERF) | binding signal (ETV3L) | binding signal (ETS2) | binding signal (SPDEF) | binding signal (ETV7) | binding signal (ELF5) | binding signal (ETV3) | binding signal (ETV6)
CACCTC | 1.21 fold enrichment (6-mer frequency, TF over GST control) | 1.18 fold enrichment (6-mer frequency, TF over GST control) | 1.06 fold enrichment (6-mer frequency, TF over GST control) | 1.17 fold enrichment (6-mer frequency, TF over GST control) | 1.17 fold enrichment (6-mer frequency, TF over GST control) | 1.09 fold enrichment (6-mer frequency, TF over GST control) | 1.15 fold enrichment (6-mer frequency, TF over GST control) | 1.14 fold enrichment (6-mer frequency, TF over GST control)
CGATAT | 1.1 fold enrichment (6-mer frequency, TF over GST control) | 1.14 fold enrichment (6-mer frequency, TF over GST control) | 1.12 fold enrichment (6-mer frequency, TF over GST control) | 1.06 fold enrichment (6-mer frequency, TF over GST control) | 1.11 fold enrichment (6-mer frequency, TF over GST control) | 1.06 fold enrichment (6-mer frequency, TF over GST control) | 1.03 fold enrichment (6-mer frequency, TF over GST control) | 1.06 fold enrichment (6-mer frequency, TF over GST control)
CGACAC | 1.08 fold enrichment (6-mer frequency, TF over GST control) | 1.21 fold enrichment (6-mer frequency, TF over GST control) | 1.19 fold enrichment (6-mer frequency, TF over GST control) | 1.15 fold enrichment (6-mer frequency, TF over GST control) | 1.16 fold enrichment (6-mer frequency, TF over GST control) | 1.19 fold enrichment (6-mer frequency, TF over GST control) | 1.2 fold enrichment (6-mer frequency, TF over GST control) | 1.28 fold enrichment (6-mer frequency, TF over GST control)
CGGCAT | 1.09 fold enrichment (6-mer frequency, TF over GST control) | 1.23 fold enrichment (6-mer frequency, TF over GST control) | 1.17 fold enrichment (6-mer frequency, TF over GST control) | 1.22 fold enrichment (6-mer frequency, TF over GST control) | 1.07 fold enrichment (6-mer frequency, TF over GST control) | 1.07 fold enrichment (6-mer frequency, TF over GST control) | 1.19 fold enrichment (6-mer frequency, TF over GST control) | 1.21 fold enrichment (6-mer frequency, TF over GST control)
ATGTTG | 1.24 fold enrichment (6-mer frequency, TF over GST control) | 1.23 fold enrichment (6-mer frequency, TF over GST control) | 1.22 fold enrichment (6-mer frequency, TF over GST control) | 1.31 fold enrichment (6-mer frequency, TF over GST control) | 1.43 fold enrichment (6-mer frequency, TF over GST control) | 1.15 fold enrichment (6-mer frequency, TF over GST control) | 1.33 fold enrichment (6-mer frequency, TF over GST control) | 1.22 fold enrichment (6-mer frequency, TF over GST control)
TTAAAT | 1.1 fold enrichment (6-mer frequency, TF over GST control) | 1.22 fold enrichment (6-mer frequency, TF over GST control) | 1.19 fold enrichment (6-mer frequency, TF over GST control) | 1.16 fold enrichment (6-mer frequency, TF over GST control) | 1.21 fold enrichment (6-mer frequency, TF over GST control) | 1.08 fold enrichment (6-mer frequency, TF over GST control) | 1.15 fold enrichment (6-mer frequency, TF over GST control) | 1.23 fold enrichment (6-mer frequency, TF over GST control)
GCCGAC | 1.2 fold enrichment (6-mer frequency, TF over GST control) | 1.29 fold enrichment (6-mer frequency, TF over GST control) | 1.15 fold enrichment (6-mer frequency, TF over GST control) | 1.12 fold enrichment (6-mer frequency, TF over GST control) | 1.12 fold enrichment (6-mer frequency, TF over GST control) | 1.07 fold enrichment (6-mer frequency, TF over GST control) | 1.23 fold enrichment (6-mer frequency, TF over GST control) | 1.08 fold enrichment (6-mer frequency, TF over GST control)
